# Giardia killer: kills Giardia lamblia. Giardia lamblia trophozoite viability. activity change, % at 7.66 µM, hits read low. actives 0.15% (n = 340,000); in the data active = activity change below about -80%; inconclusive = between about -30% and that limit;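 note: parasites exposed to compound for two days anaerobically before the ATP read; % is set by controls: 0 for no effect and ±100 for the full control effect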
#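 Trophozoite viability was measured as ATP-dependent luminescence, read 15-30 min after reagent addition. Before that, parasites at 100 cells/well were exposed to compounds for 48 h, anaerobically, at 37 deg C.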
# MCF10A rerep: induces DNA re-replication in MCF 10a normal breast cells. Potency, µM (top dose mostly 46.1 µM), for the others: top-dose activity, positive = re-replication, actives largely listed as activators. MCF 10A DNA re-replication, Hoechst nuclear intensity, 48 h. actives 2.9% (n = 350,000). AID 624296; note: potency is the fitted concentration of half-maximal effect; % of control where 0% means no effect; nearly all actives have a fitted effect of over 50% in size
# Gal4-VP16 FLuc: counter-screen for ROR gamma inhibitors: Gal4-VP16 reporter; Drosophila S2 Gal4-VP16 UAS-luciferase, luminescence, 20 h; Potency, µM (highest dose often 53.6 µM), without a hit: at the highest dose activity, negative = inhibition, usual class: inhibitors; actives 3.5% (n = 310,000);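 note: Gal4-VP16 expression switched on by copper sulfate through the metallothionein promoter; potency is the fitted concentration of half-maximal effect; % is set by controls: 0 for no effect and ±100 for the full control effect; nearly all actives have a fitted effect of over 50% in size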
# BCR signal inh: inhibitors of chronic active B-cell receptor signaling; ABC-DLBCL IkBa-CBG/CBR reporter, luminescence ratio, 4 h; Potency, µM (titrated, usually from 46.1 µM), for inactives: top-dose activity change, negative = inhibition, actives largely listed as inhibitors; actives 0.05% (n = 340,000); AID 493014; active = well fitted inhibition curve with a large enough effect in the signal ratio, with a control signal flat, not every such curve was filed as active; inconclusive = small, poorly fitted or top-dose-only effect, or effect the other way, or a change in a side signal; the % refers to the signal ratio;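 note: potency is the fitted concentration of half-maximal effect; plate controls were basal doxycycline-induced cells for no effect and cells given 10 µM MG132 for full effect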
#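 Doxycycline induced both beetle luciferases in TMD8 lymphoma cells; IKK-driven degradation limits the IkappaBalpha-fused green signal, while red luminescence normalises for cell number and nonspecific effects. Compounds tested up to 46 uM, 4 hrs.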
# RORgamma inh: blocks mouse ROR gamma transcriptional activity | P51450 | Drosophila S2 Gal4-RORgamma UAS-luciferase reporter, 20 h | Potency, µM (doses to about 53.6 µM), for inactives: at the top dose activity change, negative = inhibition, actives largely listed as inhibitors | actives 5.4% (n = 310,000) | AID 2551; note: potency is the fitted concentration of half-maximal effect; % is set by controls: 0 for no effect and ±100 for the full control effect; nearly all actives have a fitted effect of over 60% in size
# Target sequence (P51450 whole entry, looked up, the tested form may be a part): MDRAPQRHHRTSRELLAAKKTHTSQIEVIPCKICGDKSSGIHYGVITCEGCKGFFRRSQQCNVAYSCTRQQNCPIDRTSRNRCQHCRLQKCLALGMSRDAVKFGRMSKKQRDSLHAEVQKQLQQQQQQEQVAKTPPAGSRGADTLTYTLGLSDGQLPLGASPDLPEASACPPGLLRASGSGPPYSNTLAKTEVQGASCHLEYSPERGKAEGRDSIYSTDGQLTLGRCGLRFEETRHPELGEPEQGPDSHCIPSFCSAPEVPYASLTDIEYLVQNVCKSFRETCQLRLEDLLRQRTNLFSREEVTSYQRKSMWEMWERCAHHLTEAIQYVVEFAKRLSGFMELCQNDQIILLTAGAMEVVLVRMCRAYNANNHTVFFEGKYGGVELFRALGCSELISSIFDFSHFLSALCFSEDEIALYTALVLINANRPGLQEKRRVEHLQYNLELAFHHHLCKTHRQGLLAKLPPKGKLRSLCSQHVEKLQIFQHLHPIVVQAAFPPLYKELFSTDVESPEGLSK
#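 In this cell-based reporter format, copper sulfate (700 uM final) drives Gal4–ROR gamma fusion expression from a metallothionein promoter in Drosophila Schneider cells; compounds preincubated 1 hr, reporter read after 20 hr at ambient temperature.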
# SW480 rereplic: inducers of DNA re-replication in SW480 colon cancer cells; SW480 DNA re-replication, Hoechst DNA content imaging, 48 h; Potency, µM (titrated, usually from 46.1 µM), for inactives: top-dose re-replication activation, actives largely listed as activators; actives 1.8% (n = 340,000); note: potency is the fitted concentration of half-maximal effect; % of control where 0% means no effect; nearly all actives have a fitted effect of over 55% in size
#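 Treated cells incubate 48 hr (37 C, 5% CO2), are stained 40 min with Hoechst, and nuclear fluorescence is enumerated; a rise in nuclei with high DNA signal marks re-replication.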
# * = called active by the depositor; ? = inconclusive; nt = not tested or not shown; [ ] = another dose, or the depositor's remark. Hits are enriched below; roughly 8.3% of the tested compounds scored in any of these assays. Unless noted, calls come from the whole dose curve; as a rule, active = well fitted curve in the direction sought with a large enough effect; inconclusive = small, poorly fitted or top-dose-only effect, or another doubt; inactive = no such curve, though single readings can be large; an effect the other way counts as inactive or inconclusive.
SMILES,Giardia killer,MCF10A rerep,Gal4-VP16 FLuc,BCR signal inh,RORgamma inh,SW480 rereplic
Cc1ccsc1/C=N/Nc1ncc(Cl)cc1Cl,-9,14%,5µM*,?,7.1µM*,?
CC(NC(=O)COc1ccc(/C=N/NC(=O)CO)cc1)c1ccccc1 (centres undefined),0,5%,2%,-7%,?,?
COC(=O)[C@@]1(Cc2ccccc2)[C@H]2C(=O)N(C)C(=O)[C@H]2[C@H]2CN=C(SCc3ccc(C#N)cc3)N21,20,-15%,nt,-1%,nt,3.7µM*
Cc1cccc(NC(=O)c2onc3c2CCCC3)c1C,-8,18%,-11%,?,?,3%
O=C(CNc1n[nH]c(=O)[nH]c1=O)N/N=C/C1CC=CCC1 (centres undefined),-3,2%,-12%,?,-8%,18%
COc1cc(C(=O)NNC(=O)c2cc(-c3ccccc3)n[nH]2)cc(OC)c1C,17,16%,nt,?,nt,5%
Cc1ccc(S(=O)(=O)/N=C2/NC(=O)/C(=C\c3cc(Br)cc(Br)c3O)S2)cc1,19,?,-17%,?,11µM*,?
COc1cccc(C2=CC(c3cccc(OC)c3OC(F)F)n3nnnc3N2)c1 (centres undefined),-1,?,1%,?,24%,?
O=C(c1ccccc1)c1ccc(Cn2cc(-c3ccccc3)nn2)cc1,-2,10%,10µM*,10%,?,0%
CC1C(=O)Nc2ccccc2N1C(=O)c1cccc(C(F)(F)F)c1 (centres undefined),-23,7%,2%,-15%,4%,2%
CCNc1nc(N2CCOCC2)nc(N(c2ccccc2)c2ccccc2)n1,-7,-1%,3%,3%,42%,0%
CN(C)c1ccc(-c2ccncc2)cc1,nt,nt,14%,1%,-17%,nt
Cc1ccc(C)c(/C=C(\C(=O)O)c2ccc(S(=O)(=O)N3CCCCC3)s2)c1,-12,16%,6%,7%,27%,2%
COc1cc2c(cc1NC(=O)COC(=O)C1CC(=O)N(Cc3ccco3)C1)oc1ccccc12 (centres undefined),-5,14%,7.9µM*,5%,8.9µM*,2%
O=C(N/N=C/c1c(O)ccc2ccccc12)c1cccnc1,3,?,13µM*,?,10µM*,0.82µM*
COc1ccccc1[C@@H]1C(c2ccc(F)cc2)=NN(c2ccc(Br)cc2)[C@H]1C(=O)N1CCOC1=O,nt,nt,3%[40.7 µM],nt,0%[40.7 µM],nt
COc1cccc(/C=N/NC(=O)CNC(=O)c2ccco2)c1O,-5,2%,20µM*,-3%,1.6µM*,?
O=C(c1ccncc1)N1CCC2(CC1)CCN(c1ccncc1)CC2,nt,nt,-4%,nt,-35%,nt
CCc1ccc(N2CC(C(=O)N/N=C/c3ccccc3OC)CC2=O)cc1 (centres undefined),6,10%,-6%,-4%,3%,-5%
CCCCOC1(c2ccccc2)NC(=S)NN=C1c1ccccc1 (centres undefined),nt,nt,?,7%,10µM*,nt
CCn1c(=S)[nH]c2sc3c(c2c1=O)CCCC3,49,12%,0.63µM*,9%,0.45µM*,-1%
Cc1cc(C)n2[nH]c(=O)c(N=Nc3cccc(Cl)c3)c2n1,8,2%,1%,nt,8.9µM*,-10%
CCCCNc1nc(C)nc2c1nc(-c1ccccc1)n2C1CCN(Cc2ccccc2)C1 (centres undefined),nt,nt,-12%,nt,11µM*,nt
CCn1c(=O)c2c3c(sc2n2cnnc12)CCC3,9,-1%,4%,?,0%,-4%[9.22 µM]
CCCc1nc2sc(C(=O)OCC)c(N)c2c2c1COC(C)(C)C2,0,3.3µM*,-6%,?,-1%,23%
SMILES,Giardia killer,MCF10A rerep,Gal4-VP16 FLuc,BCR signal inh,RORgamma inh,SW480 rereplic
Cc1cc(C)nc(NC(=O)c2ccccc2O)n1,-13,-3%,-1%,?,8%,-13%
COC(=O)c1ccc(COc2ccccc2/C=N/NC(=O)c2cccnc2)cc1,-3,?,1%,-17%,-7%,?
Cc1cc(NC(=O)C(C)SCC(=O)Nc2ccc(SC(F)F)cc2)no1 (centres undefined),7,10%,-4%,-4%,-7%,-2%
Cc1ccccc1C(=O)NC(=S)NCc1ccccc1,-20,22%,7.1µM*,1%,6.3µM*,11%
COCc1ccc(O)c2ncccc12,-13,7.3µM*,3.2µM*,?,6.3µM*,26%
C/C=C/c1ccc(OCCOCCNCc2ccccc2)c(OC)c1,3,0%,1%,-7%,0%[1.91 µM],?
COC(=O)Cn1c(=O)c(C(=O)CCl)c(N)n(Cc2ccccc2)c1=O,22,5.2µM*,-2%,13%,-34%,?
Cc1ccc(C(=O)C2CCN(CC(=O)NC3CCCC3)CC2)cc1,35,?,8%,-1%,-5%,6%
COc1ccc(/C=N/Nc2ccc([N+](=O)[O-])cc2)cc1O,-1,12µM*,7%,?,?,16µM*
O=C1/C(=C\c2cccnc2)Sc2ccccc21,-14,?,?,?,?,30%
COc1ccc(C(=O)c2sc(Nc3cccc(OC)c3)c(C(=O)Nc3cccc(C)c3C)c2N)cc1,24,1.5µM*,4%,?,22%,?
COc1ccccc1Oc1ccc2c(c1)C(=O)N(c1cccc3ncccc13)C2=O,0,23%,10µM*,-11%,?,30%
Cc1cc(OCC(=O)N(C(C)C)C(C)C)ccc1Cl,9,-6%,?,-1%,1.6µM*,-2%
O=C(NNC(=S)NC(=O)c1cccc([N+](=O)[O-])c1)c1ccc(Br)cc1,3,10%,?,3%,11µM*,?
CCOC(=O)c1c(NC(=O)CCS(=O)(=O)c2ccccc2)sc2c1CC(C)(C)NC2(C)C,-16,18µM*,-1%,4%,-1%,?
CCOc1ccc(OCCSc2nc(-c3ccccc3)cc(=O)[nH]2)cc1,2,4%,4%,0%,2%,-2%
Cc1ccc(Nc2cnn(C34CC5CC(CC(CC(=O)O)(C5)C3)C4)c(=O)c2Cl)c(Cl)c1,-12,-1%,-9%,0%,-21%,-4%
Cc1cc2nn(-c3cccc4ccccc34)nc2cc1N,2,21µM*,25%,-12%,-1%,17%

# Screening data from PubChem BioAssay.
